About 79,000 compounds went through this panel and 15% of them were active in at least one assay; those are over-represented in the sample as a whole. Active and inactive are the calls of the source. No stated cut-off is given here; in the data, active means growth inhibition above about 70%; inactive means the rest.
How the values were obtained:
[1] = NCI Yeast Anticancer Drug Screen. Data for the rad50 strain (AID 155);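 further: 0% = growth of vehicle-only cultures of the same strain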; settings: S. cerevisiae rad50 strain growth inhibition, active compounds read high
Procedure, shortened: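 Growth of the mutant yeast was measured after compound exposure and referenced to vehicle-treated cultures.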

[2] = NCI Yeast Anticancer Drug Screen. Data for the mec2-1 strain (AID 157); settings: S. cerevisiae mec2-1 strain, active compounds read high
Procedure, shortened: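 Cells of the genetically defined mec2-1 yeast strain are incubated with test compound. Inhibition of growth is calculated against vehicle-treated controls.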

[3] = NCI Yeast Anticancer Drug Screen. Data for the sgs1 mgt1 strain (AID 161);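 further: 0% = growth of cultures given vehicle only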; settings: S. cerevisiae sgs1 mgt1 strain, active compounds read high
Procedure, shortened: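 Test agents were incubated with a DNA-repair-mutant yeast strain. Growth was then read and compared against vehicle-treated controls.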

[4] = NCI Yeast Anticancer Drug Screen. Data for the cln2 rad14 strain (AID 165);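 further: 0% = growth equal to vehicle treated cultures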; settings: S. cerevisiae cln2 rad14 strain, active compounds read high
Procedure, shortened: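 The screen exposed genetically defined yeast (cln2 rad14) to test compounds and scored growth inhibition relative to vehicle-treated controls.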

[5] = NCI Yeast Anticancer Drug Screen. Data for the bub3 strain (AID 167); settings: S. cerevisiae bub3 mutant strain, active compounds read high
Procedure, shortened: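 Whole-cell yeast assay. The mutant strain was incubated with compounds, and growth inhibition was determined by comparison with vehicle-treated cells.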

[6] = NCI Yeast Anticancer Drug Screen. Data for the mlh1 rad18 strain (AID 175); settings: S. cerevisiae mlh1 rad18 strain growth inhibition, active compounds read high
Procedure, shortened: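 Compound-treated yeast growth, normalised to vehicle controls. Strain bears defined DNA repair mutations.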

[7] = at 5.0 µM (retest, dose inferred, filed as 0.5)
[8] = at 50.0 µM (retest, dose inferred, filed as 5.0)

Measured: growth inhibition

NC(=S)N/N=C\c1nccc2c(C(F)(F)C(F)(F)C(F)(F)F)cccc12
inactive: [1]; [7] 26% | [1]; [8] 61% | [1]; at 50.0 µM 57.9% | [2]; [7] 39% | [2]; [8] 69% | [3]; [7] 39% | [3]; [8] 69% | [4]; [7] 10% | [4]; [8] 62% | [4]; at 50.0 µM 69.6% | [5]; [7] 11% | [6]; [7] 24% | [6]; [8] 69%
active: [2]; at 50.0 µM 74.5% | [3]; at 50.0 µM 74% | [5]; [8] 81% | [5]; at 50.0 µM 75.6% | [6]; at 50.0 µM 73.3%

CC(C)(C)C1=NC(=S)SC2=NC(=O)C3(NN21)c1ccccc1-c1ccccc13
active: [1]; [8] 86% | [1]; at 50.0 µM 90.9% | [2]; at 50.0 µM 74.3% | [3]; [8] 78% | [3]; at 50.0 µM 86.6% | [5]; [8] 72% | [5]; at 50.0 µM 91% | [6]; [8] 77% | [6]; at 50.0 µM 94.9%
inactive: [1]; [7] 6% | [2]; [7] -6% | [2]; [8] 53% | [3]; [7] 5% | [4]; [7] -10% | [4]; [8] 45% | [4]; at 50.0 µM 63% | [5]; [7] -11% | [6]; [7] 6%

NC1CCCCC1N.O=S(=O)([O-])CCCN1CCN(CCO)CC1.O=S(=O)([O-])CCCN1CCN(CCO)CC1.[Pt+4]
active: [1]; [8] 98% | [2]; [8] 99% | [3]; [8] 98% | [5]; [8] 97% | [6]; [8] 98%
inactive: [1]; [7] 8% | [1]; at 50.0 µM -8.45% | [2]; [7] 8% | [2]; at 50.0 µM -9.95% | [3]; [7] 12% | [3]; at 50.0 µM 23.1% | [4]; [7] 44% | [4]; [8] 66% | [4]; at 50.0 µM -15.8% | [5]; [7] -24% | [5]; at 50.0 µM -2.7% | [6]; [7] 16% | [6]; at 50.0 µM 24.4%

O=C(O)c1ccc2c(c1)CC1(C2)Cc2cc3c(cc2C1=O)CCC3 (configuration not stated)
inactive: [1]; [7] 34% | [1]; [8] 34% | [2]; [7] 22% | [2]; [8] 22% | [3]; [7] 19% | [3]; [8] 19% | [4]; [7] 21% | [4]; [8] 21% | [5]; [7] 12% | [5]; [8] 12% | [6]; [7] 25% | [6]; [8] 25%
active: [1]; at 50.0 µM 84.3% | [2]; at 50.0 µM 83.8% | [3]; at 50.0 µM 79.5% | [4]; at 50.0 µM 83.1% | [5]; at 50.0 µM 81.8% | [6]; at 50.0 µM 79.9%

CC(=O)/C(=C\c1ccccc1Cl)C(=O)CCN(C)C
inactive: [1]; [7] -35% | [1]; at 50.0 µM 37.4% | [2]; [7] 8% | [2]; at 50.0 µM 38.1% | [3]; [7] 0% | [4]; [7] 6% | [4]; at 50.0 µM 20.6% | [5]; [7] 7% | [5]; at 50.0 µM 18.4% | [6]; [7] -17%
active: [1]; [8] 93% | [2]; [8] 96% | [3]; [8] 94% | [3]; at 50.0 µM 74% | [4]; [8] 97% | [5]; [8] 97% | [6]; [8] 97% | [6]; at 50.0 µM 80.8%

O=C(NNc1nc(-c2ccccc2)cs1)Nc1ccccc1
active: [1]; at 50.0 µM 77.2% | [2]; at 50.0 µM 90.1% | [3]; [7] 99% | [3]; [8] 98% | [3]; at 50.0 µM 88.5% | [4]; [7] 98% | [4]; [8] 97% | [5]; [7] 99% | [5]; [8] 97% | [5]; at 50.0 µM 83.8% | [6]; at 50.0 µM 75.1%
inactive: [1]; [7] 30% | [1]; [8] 54% | [2]; [7] 19% | [2]; [8] 44% | [4]; at 50.0 µM 23.6% | [6]; [7] 48% | [6]; [8] 66%

CCC[CH2][Sn]1([CH2]CCC)[O]C(=O)CN=Cc2c(ccc3ccccc23)[O]1
active: [1]; at 50.0 µM 91.2% | [2]; [7] 74% | [2]; [8] 74% | [2]; at 50.0 µM 94% | [3]; at 50.0 µM 92.9% | [4]; at 50.0 µM 92.6% | [5]; at 50.0 µM 92.6% | [6]; at 50.0 µM 91.7%
inactive: [1]; [7] 47% | [1]; [8] 47% | [3]; [7] 38% | [3]; [8] 38% | [4]; [7] 48% | [4]; [8] 48% | [5]; [7] 53% | [5]; [8] 53% | [6]; [7] 67% | [6]; [8] 67%

CCN(CC)CCNCc1ccccc1
inactive: [1]; [7] -157% | [1]; [8] -178% | [1]; at 50.0 µM -7.3% | [2]; [7] -49% | [2]; [8] -57% | [2]; at 50.0 µM -1.15% | [3]; [7] -64% | [3]; [8] -67% | [3]; at 50.0 µM 10.9% | [4]; [7] -62% | [4]; [8] -66% | [4]; at 50.0 µM 38.7% | [5]; [7] -70% | [5]; [8] -86% | [5]; at 50.0 µM 5.45% | [6]; [7] -139% | [6]; [8] -119% | [6]; at 50.0 µM 1.8%

O/N=C/c1cc(Cl)cc(Cl)c1O
inactive: [3]; [7] 53% | [3]; [8] 47%
active: [1]; [7] 96% | [1]; [8] 96% | [1]; at 50.0 µM 97.7% | [2]; [7] 93% | [2]; [8] 89% | [2]; at 50.0 µM 95.1% | [3]; at 50.0 µM 98% | [4]; [7] 80% | [4]; [8] 94% | [4]; at 50.0 µM 96.7% | [5]; [7] 85% | [5]; [8] 94% | [5]; at 50.0 µM 73.5% | [6]; [7] 97% | [6]; [8] 95% | [6]; at 50.0 µM 97.8%

Reference: PubChem BioAssay (NCI)
